Structures are written as SMILES. About 83,000 compounds went through this panel and 20% of them were active in at least one assay; those are over-represented in the sample as a whole.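 In brief: 96-well plates, 48 h treatment, single concentration, percent growth endpoint.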 Unmarked numbers belong to inactive results. Activity calls are given as the source filed them. Rule for the calls: active = growth percent below 10; inactive = the rest.

The record followed here is PubChem BioAssay (NCI).

The subject of the assay is MDA-MB-468 breast. Nature of the assay: NCI-60 one-dose screen, 48 h (100 = growth as untreated, 0 = no growth, -100 = all killed). The conditions noted are these: 10 µM unless noted.
For the molecule `CCCCCCCCOC(=O)C(C)OC(=O)OCCOCCOC(=O)OC(C)C(=O)OCCCCCCCC` (stereo not given), the growth was 98.6%.
Under `O=C1N=c2ccccc2=C1c1sc(=S)n(C2CC(=O)N(c3ccc(Cl)cc3)C2=O)c1O` (stereo not given) stands 95.2%; under `COc1cc2c(c(OC)c1OC)CCC(c1cccc(C(=O)Nc3ccc([N+](=O)[O-])cc3)c1)O2` (stereo not given), 38.2%; under `C#C[C@]1(O)CC[C@H]2[C@@H]3CC=C4c5nc(Nc6ccccn6)sc5CC[C@]4(C)[C@H]3CC[C@@]21C`, 14.2%.
Take `COc1ccc(C(C)=O)c(OC)c1`: the growth is 97.7%.
For `COc1ccc(C2Nc3ncnc(N)c3N=C3c4ccccc4C(=O)C32)cc1` (stereo not given), the growth is 86.1%.
Turning to `COc1cc(-c2nn(-c3cccc(NC(=O)c4ccccc4)c3)cc2-c2ccncc2)ccc1Cl`, the growth was -19.7% (active).
Under `C=CC[n+]1c(/C=C2\Sc3ccccc3N2C)sc(-c2ccccc2)c1-c1ccccc1` stands 1.16% (active).
For the molecule `C=C1C(=O)O[C@H]2[C@H]1CC/C(COC(=O)N[C@H]1C[C@H](O[C@H]3C[C@](O)(C(=O)CO)Cc4c(O)c5c(c(O)c43)C(=O)c3c(OC)cccc3C5=O)O[C@@H](C)[C@H]1O)=C\CC[C@@]1(C)O[C@@H]21`, the growth was -55.9% (active).
To `CCN(CC)CCCC(C)Nc1ccnc2c(OC)cccc12` (stereo not given) belongs 117%.
To `NC(=O)/C=C/C(=O)c1c(Cl)cccc1Cl` belongs -83.5% (active).
To `CCc1ccc(CNc2ccc(N3CCOCC3)c(C(=O)O)c2)cc1` belongs 101%; to `CC(=O)OCCCCCCn1c2ccccc2c2c3c(c4c5ccccc5n(C)c4c21)C(=O)N(O)C3=O`, 90.4%.
On to `C/C(=N\Nc1cc(C)nc2ccc(Br)cc12)c1ccc([N+](=O)[O-])cc1`, for which the growth was 51.5%.
Under `Cc1nc(Nc2cccnc2)sc1C(=O)/C=C/c1ccc(Cl)cc1` stands 11.8%; under `CCCCCCCCCCCCCCCCCCOc1ccc(CC(=O)OCC[N+]2(C)CCCCC2)cc1`, 92.2%.
Under `COc1ccc([C@@H]2[C@@H](O)C(=O)N2c2cc(OC)c(OC)c(OC)c2)cc1` stands 2.98% (active); under `O=C(OCc1ncc(-c2ccc(C(F)(F)F)cc2)c(NC2CCCCCC2)n1)c1c(F)c(F)c(F)c(F)c1F`, 16.9%.
Take `O=C(Nc1ccc(Cl)cc1)N1CCN(c2ccc3nncn3n2)CC1`: the growth is -78.2% (active).
`O=S(=O)(Nc1ccc(NS(=O)(=O)c2ccccc2)c(Cl)c1)c1ccccc1`: the growth is 116%.
To `COc1ccc(C2CC(c3cccc(Nc4ccnc5cc(Cl)ccc45)c3)=NN2C=O)cc1` (stereo not given) belongs 7.85% (active).
Under `COc1ccc2c(c1)C(c1c[nH]c3ccccc13)(c1c[nH]c3ccccc13)CCO2` stands 35%; under `COc1cc(/C(C#N)=C/c2nc3c(N4CCOCC4)nc(Cl)nc3n2C)cc(OC)c1OC`, 15%.
To `O=C(Nc1ccc(F)cc1F)c1cc(F)ccc1O` belongs -0.731% (active).
`CCN(CC)CCCC(C)NC(=S)N/N=C(\C)c1ccccn1` (stereo not given): the growth is -7.86% (active).
Regarding `CCOC(=O)c1c2c(c(C)n1Cc1ccc(OC)cc1)-c1nc(N)ncc1CC2`, the growth is 107%.
Under `CCN(CC)CCNC(=O)C(Cl)=C1C(Cl)=C(Cl)C(Cl)=C1Cl` stands 75.8%; under `O=Cc1[nH]c(Sc2ccccc2)c2ccccc12`, 47.7%.
In the case of `COc1cccc(-c2nc3sccn3c2-c2ccnc(NCCNS(=O)(=O)c3ccc(F)cc3)c2)c1`, the growth is 19.2%.
Regarding `COc1ccc(-c2cc(-c3cc(OC)c(OC)c(OC)c3)nc(N3CCOCC3)c2C#N)cc1`, the growth was 76%.
Under `O=C1C(=O)c2cccnc2-c2ncccc21` stands -91% (active); under `CCOC(OCC)C(=O)c1ccccc1`, 102%.
Under `O=C(NC1CCC(Br)CC1)C1CCCC(S(=O)(=O)NC2CCCCC2)C1` (stereo not given) stands -3.64% [25 µM] (active).
Take `Clc1ccc(CSc2nnc(-c3ccc(Cl)cc3)n2-c2ccccc2)cc1`: the growth was 64.8%.
To `O=C(Cc1ccccc1)C(F)(F)F` belongs 111%; to `Oc1ccc(Cl)cc1Cc1cc(Cl)cc(Cl)c1O`, 18.4%.
Take `Cc1cc(-c2cc(O)ccc2Cl)cc2nnc(Nc3ccc(OCCN4CCCC4)cc3)nc12`: the growth was -69.4% (active).
Take `O=C(CCCCCCN1CC(=O)N2[C@H](c3ccc(Br)cc3)c3[nH]c4ccccc4c3C[C@@H]2C1=O)NO`: the growth was 33.9%.
Under `Cc1cc2oc(=O)cc(CP(=O)(O)O)c2cc1O` stands 89.8%.
`NC(=N\N=C/c1ccc(Cl)cc1Cl)/C(N)=N\N=C/c1ccc(Cl)cc1Cl`: the growth was 62.8%.
